Measurements taken from PMC7862700, “An all-to-all approach to the identification of sequence-specific readers for epigenetic DNA modifications on cytosine”.

Assays:
Experiment in all cases: DAPPL (digital affinity profiling via proximity ligation, sequencing); 10 mM Tris-HCl pH 7.5, 50 mM NaCl, 1 mM DTT, 4% glycerol, room temperature, 30 min; GST-TFs on glutathione beads, 16-mer random dsDNA library, 0.1% formaldehyde crosslink after washing; high values mean tight binding
Conditions in all cases: protein: recombinant; tags: N-terminal GST; dsDNA, one strand shown
FLI1 = biological target: T1, FLI1 (Homo sapiens, UniProt Q01543 1-452)
T1 sequence: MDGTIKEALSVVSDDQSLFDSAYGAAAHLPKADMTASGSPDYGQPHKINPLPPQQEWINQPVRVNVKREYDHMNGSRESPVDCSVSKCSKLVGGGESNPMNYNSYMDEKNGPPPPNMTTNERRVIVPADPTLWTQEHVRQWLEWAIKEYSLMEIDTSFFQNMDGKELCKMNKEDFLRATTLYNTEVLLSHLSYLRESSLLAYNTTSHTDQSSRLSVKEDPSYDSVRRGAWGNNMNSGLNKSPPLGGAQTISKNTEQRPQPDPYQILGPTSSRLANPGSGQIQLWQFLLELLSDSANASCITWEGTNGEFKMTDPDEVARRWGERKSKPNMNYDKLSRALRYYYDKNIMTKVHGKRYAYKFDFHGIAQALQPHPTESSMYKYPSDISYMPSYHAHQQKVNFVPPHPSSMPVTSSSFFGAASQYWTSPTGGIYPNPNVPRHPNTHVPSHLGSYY
Method in brief: (§1)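 Sequencing on an Illumina NextSeq500 followed washing, crosslinking with 0.1% formaldehyde, proximity ligation (BsaI/T4 ligase, 1 h, 37 °C) and PCR amplification of pools that had been incubated for 30 min at room temperature with 200 nmole of a random double-stranded 16-mer DNA library in Tris/NaCl/DTT/glycerol buffer. Each pool held DNA-barcoded human transcription factors, expressed in yeast as GST fusions and captured on glutathione beads, plus a tag-only sample. Binding signal is a hexamer's read frequency for a factor divided by its frequency in the tag-only sample.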

GABPA = biological target: T2, GABPA (Homo sapiens, UniProt Q06546 1-454)
T2 sequence: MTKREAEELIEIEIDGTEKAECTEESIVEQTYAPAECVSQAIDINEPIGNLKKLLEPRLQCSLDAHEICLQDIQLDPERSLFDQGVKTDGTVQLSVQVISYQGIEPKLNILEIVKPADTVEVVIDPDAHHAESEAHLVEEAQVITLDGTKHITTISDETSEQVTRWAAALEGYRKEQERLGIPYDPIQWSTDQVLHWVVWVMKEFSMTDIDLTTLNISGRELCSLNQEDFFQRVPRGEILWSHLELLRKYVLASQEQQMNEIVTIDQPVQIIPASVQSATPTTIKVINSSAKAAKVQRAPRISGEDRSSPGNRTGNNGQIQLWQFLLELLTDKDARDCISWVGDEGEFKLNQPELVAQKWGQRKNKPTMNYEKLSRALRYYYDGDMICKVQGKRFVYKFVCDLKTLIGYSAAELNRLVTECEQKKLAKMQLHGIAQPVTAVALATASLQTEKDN
Method in brief: as §1

ERG = biological target: T3, ERG (Homo sapiens, UniProt P11308 1-479)
T3 sequence: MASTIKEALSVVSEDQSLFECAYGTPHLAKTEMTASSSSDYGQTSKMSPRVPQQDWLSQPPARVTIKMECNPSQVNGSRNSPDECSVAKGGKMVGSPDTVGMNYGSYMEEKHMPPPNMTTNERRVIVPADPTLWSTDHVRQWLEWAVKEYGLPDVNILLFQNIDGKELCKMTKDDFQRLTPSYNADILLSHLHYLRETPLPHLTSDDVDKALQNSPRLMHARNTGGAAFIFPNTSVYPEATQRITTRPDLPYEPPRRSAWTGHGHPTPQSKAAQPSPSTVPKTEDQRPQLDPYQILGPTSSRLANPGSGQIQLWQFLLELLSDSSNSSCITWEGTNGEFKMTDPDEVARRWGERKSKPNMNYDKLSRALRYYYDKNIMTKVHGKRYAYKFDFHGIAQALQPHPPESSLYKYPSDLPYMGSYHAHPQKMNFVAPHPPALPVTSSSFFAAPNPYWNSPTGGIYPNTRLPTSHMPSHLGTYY
Method in brief: as §1

ELF1 = ELF1 (Homo sapiens, UniProt P32519 1-619)
Method in brief: as §1

EHF = biological target: T4, EHF (Homo sapiens, UniProt Q9NZC4 1-300)
T4 sequence: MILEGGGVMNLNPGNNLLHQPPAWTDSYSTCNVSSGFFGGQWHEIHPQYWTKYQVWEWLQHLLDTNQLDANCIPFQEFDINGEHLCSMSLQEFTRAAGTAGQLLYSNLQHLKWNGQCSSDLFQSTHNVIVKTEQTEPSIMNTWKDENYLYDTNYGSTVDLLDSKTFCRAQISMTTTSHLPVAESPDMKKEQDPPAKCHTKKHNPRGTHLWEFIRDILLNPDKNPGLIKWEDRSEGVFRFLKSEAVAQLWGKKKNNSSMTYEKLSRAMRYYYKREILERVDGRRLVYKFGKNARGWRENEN
Method in brief: as §1

SPI1 = SPI1 (Homo sapiens, UniProt P17947 1-270)
Method in brief: as §1

SPIB = SPIB (Homo sapiens, UniProt Q01892 1-262)
Method in brief: as §1

ELK3 = biological target: T5, ELK3 (Homo sapiens, UniProt P41970 1-407)
T5 sequence: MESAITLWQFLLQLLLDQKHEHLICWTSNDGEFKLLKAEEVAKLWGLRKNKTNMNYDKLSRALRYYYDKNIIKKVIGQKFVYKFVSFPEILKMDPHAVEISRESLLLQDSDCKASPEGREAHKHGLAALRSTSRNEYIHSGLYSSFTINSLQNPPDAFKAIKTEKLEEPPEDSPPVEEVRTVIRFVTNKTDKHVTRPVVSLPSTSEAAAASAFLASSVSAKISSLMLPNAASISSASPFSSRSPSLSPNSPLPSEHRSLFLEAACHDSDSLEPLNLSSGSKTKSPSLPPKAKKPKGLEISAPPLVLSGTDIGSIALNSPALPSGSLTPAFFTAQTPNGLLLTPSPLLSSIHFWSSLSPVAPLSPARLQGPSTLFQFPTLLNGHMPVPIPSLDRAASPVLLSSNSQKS
Method in brief: as §1

FEV = biological target: T6, FEV (Homo sapiens, UniProt Q99581 1-238)
T6 sequence: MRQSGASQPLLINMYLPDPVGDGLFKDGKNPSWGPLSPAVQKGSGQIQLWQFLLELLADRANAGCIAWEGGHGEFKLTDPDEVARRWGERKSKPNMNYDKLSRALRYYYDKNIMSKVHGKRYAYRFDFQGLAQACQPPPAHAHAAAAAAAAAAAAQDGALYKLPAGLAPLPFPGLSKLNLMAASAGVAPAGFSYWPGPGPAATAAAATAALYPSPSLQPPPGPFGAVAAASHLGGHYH
Method in brief: as §1

ETV5 = ETV5 (Homo sapiens, UniProt P41161 1-510)
Method in brief: as §1

SPIC = biological target: T7, SPIC (Homo sapiens, UniProt Q8N5J4 1-248)
T7 sequence: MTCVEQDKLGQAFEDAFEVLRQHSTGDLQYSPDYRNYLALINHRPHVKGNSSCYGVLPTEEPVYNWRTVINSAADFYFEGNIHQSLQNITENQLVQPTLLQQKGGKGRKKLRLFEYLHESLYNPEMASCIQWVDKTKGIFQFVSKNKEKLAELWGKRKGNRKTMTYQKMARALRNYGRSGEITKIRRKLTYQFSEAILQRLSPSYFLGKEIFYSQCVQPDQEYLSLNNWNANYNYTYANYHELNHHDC
Method in brief: as §1

ELF4 = ELF4 (Homo sapiens, UniProt Q99607 1-663)
Method in brief: as §1

ETV1 = ETV1 (Homo sapiens, UniProt P50549 1-477)
Method in brief: as §1

ERF = biological target: T8, ERF (Homo sapiens, UniProt P50548 1-548)
T8 sequence: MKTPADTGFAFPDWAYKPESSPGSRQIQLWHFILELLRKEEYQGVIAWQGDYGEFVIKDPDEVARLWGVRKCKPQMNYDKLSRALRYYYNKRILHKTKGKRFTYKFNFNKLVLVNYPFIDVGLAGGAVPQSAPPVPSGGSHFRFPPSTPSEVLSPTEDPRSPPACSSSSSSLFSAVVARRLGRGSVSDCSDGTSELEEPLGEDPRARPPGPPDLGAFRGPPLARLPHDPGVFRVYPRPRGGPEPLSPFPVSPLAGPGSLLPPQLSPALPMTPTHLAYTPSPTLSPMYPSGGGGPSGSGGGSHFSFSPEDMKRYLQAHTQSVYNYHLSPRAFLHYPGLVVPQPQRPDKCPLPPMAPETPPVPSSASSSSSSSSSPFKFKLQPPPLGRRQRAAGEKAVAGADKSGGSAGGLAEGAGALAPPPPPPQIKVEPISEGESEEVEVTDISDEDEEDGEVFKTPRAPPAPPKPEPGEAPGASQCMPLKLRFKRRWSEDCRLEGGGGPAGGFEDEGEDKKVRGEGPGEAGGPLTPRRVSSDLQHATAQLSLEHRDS
Method in brief: as §1

ETV3L = biological target: T9, ETV3L (Homo sapiens, UniProt Q6ZN32 1-361)
T9 sequence: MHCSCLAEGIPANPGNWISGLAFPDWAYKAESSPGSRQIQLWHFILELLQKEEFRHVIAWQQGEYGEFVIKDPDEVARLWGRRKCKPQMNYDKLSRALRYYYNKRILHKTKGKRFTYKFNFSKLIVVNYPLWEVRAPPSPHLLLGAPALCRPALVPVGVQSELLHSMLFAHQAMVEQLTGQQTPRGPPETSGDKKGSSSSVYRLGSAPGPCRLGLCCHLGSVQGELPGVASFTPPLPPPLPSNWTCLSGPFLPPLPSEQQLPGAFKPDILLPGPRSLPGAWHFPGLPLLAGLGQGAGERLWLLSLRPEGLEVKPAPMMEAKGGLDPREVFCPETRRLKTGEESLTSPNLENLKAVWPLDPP
Method in brief: as §1

ETS2 = biological target: T10, ETS2 (Homo sapiens, UniProt P15036 1-469)
T10 sequence: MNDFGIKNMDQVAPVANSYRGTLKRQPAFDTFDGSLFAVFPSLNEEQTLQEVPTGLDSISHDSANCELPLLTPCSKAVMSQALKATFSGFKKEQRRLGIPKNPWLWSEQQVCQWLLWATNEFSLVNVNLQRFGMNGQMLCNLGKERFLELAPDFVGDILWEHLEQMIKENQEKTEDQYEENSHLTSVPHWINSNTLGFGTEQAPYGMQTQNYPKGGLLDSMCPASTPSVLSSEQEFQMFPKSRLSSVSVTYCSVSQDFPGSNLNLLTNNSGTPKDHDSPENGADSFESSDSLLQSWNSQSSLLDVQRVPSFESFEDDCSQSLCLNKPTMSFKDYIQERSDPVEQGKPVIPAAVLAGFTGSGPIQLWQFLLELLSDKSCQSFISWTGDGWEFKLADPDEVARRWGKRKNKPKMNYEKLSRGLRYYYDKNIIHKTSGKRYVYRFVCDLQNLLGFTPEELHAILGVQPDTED
Method in brief: as §1

SPDEF = biological target: T11, SPDEF (Homo sapiens, UniProt O95238 1-335)
T11 sequence: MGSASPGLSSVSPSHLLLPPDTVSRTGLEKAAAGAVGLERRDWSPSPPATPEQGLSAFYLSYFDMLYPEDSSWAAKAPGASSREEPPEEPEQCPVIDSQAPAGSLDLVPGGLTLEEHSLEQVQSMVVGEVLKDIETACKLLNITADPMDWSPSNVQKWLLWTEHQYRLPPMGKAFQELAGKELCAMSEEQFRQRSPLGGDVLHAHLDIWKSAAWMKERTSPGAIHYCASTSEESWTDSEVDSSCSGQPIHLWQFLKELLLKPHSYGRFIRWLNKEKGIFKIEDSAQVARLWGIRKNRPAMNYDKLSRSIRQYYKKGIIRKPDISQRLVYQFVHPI
Method in brief: as §1

ETV3 = biological target: T12, ETV3 (Homo sapiens, UniProt P41162-2 1-143)
T12 sequence: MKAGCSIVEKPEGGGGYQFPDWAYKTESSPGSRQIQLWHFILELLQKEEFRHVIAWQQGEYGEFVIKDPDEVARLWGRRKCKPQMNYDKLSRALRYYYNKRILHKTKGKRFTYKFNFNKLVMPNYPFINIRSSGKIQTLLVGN
Method in brief: as §1

ETV6 = ETV6 (Homo sapiens, UniProt P41212 1-452)
Method in brief: as §1

Sequence of ETV6 (P41212 whole entry): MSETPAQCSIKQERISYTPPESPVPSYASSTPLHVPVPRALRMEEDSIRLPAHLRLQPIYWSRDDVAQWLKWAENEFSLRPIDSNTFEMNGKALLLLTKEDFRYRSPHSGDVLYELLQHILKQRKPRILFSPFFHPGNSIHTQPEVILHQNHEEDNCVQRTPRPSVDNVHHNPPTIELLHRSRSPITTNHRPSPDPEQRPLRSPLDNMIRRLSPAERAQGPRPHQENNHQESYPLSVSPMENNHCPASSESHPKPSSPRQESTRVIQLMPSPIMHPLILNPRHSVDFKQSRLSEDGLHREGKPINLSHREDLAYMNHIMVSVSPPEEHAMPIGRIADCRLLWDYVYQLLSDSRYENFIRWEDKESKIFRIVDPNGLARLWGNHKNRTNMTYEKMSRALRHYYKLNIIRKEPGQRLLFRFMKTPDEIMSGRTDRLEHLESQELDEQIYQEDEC
Sequence of ETV1 (P50549 whole entry): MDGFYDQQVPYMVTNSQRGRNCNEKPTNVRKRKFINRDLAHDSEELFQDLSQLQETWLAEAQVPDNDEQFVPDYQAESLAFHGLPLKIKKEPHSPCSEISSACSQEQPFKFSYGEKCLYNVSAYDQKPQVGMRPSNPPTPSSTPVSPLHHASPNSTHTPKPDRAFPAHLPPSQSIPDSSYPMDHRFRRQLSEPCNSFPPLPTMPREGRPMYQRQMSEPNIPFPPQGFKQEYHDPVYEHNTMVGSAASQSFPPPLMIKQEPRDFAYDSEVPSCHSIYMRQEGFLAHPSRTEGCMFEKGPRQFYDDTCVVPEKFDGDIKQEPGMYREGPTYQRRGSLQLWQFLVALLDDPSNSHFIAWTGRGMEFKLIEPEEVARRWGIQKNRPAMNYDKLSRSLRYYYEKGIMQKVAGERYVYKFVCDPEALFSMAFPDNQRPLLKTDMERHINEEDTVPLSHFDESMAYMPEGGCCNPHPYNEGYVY
Sequence of SPIB (Q01892 whole entry): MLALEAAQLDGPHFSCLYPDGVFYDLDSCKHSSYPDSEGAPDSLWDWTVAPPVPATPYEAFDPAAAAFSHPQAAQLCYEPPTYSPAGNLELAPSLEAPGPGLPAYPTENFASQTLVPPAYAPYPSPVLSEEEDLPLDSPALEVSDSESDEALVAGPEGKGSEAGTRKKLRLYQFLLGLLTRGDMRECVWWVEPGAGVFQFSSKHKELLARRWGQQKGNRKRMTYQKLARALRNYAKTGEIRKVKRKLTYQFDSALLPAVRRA
Sequence of ELF1 (P32519 whole entry): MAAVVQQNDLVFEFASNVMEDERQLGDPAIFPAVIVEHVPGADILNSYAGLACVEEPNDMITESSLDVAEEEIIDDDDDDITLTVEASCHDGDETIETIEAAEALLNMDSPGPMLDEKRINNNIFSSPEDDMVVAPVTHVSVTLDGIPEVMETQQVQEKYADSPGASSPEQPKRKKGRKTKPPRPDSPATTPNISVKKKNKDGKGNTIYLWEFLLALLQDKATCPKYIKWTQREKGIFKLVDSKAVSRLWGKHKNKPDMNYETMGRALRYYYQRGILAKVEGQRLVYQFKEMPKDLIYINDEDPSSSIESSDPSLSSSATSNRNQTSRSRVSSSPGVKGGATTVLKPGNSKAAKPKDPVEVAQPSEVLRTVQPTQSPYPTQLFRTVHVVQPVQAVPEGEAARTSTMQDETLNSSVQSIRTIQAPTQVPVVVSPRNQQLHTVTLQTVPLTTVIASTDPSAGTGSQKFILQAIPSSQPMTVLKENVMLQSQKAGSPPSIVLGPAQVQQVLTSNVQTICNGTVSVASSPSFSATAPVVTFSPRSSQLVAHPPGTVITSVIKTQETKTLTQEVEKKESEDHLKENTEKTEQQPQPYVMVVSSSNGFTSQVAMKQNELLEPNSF
Sequence of ETV5 (P41161 whole entry): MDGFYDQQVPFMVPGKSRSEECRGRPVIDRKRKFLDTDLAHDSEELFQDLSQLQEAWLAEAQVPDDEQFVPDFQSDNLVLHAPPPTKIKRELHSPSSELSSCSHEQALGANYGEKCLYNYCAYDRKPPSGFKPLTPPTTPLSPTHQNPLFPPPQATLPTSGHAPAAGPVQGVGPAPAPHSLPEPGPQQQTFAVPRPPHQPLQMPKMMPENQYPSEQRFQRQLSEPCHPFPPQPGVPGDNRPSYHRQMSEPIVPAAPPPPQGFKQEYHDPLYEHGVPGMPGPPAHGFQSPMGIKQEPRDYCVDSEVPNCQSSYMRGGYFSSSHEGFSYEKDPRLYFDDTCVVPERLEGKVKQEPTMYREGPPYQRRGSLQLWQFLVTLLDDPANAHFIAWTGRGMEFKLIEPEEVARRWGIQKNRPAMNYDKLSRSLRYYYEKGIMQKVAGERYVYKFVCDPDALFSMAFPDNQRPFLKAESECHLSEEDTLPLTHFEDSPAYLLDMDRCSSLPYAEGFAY
Sequence of ELF4 (Q99607 whole entry): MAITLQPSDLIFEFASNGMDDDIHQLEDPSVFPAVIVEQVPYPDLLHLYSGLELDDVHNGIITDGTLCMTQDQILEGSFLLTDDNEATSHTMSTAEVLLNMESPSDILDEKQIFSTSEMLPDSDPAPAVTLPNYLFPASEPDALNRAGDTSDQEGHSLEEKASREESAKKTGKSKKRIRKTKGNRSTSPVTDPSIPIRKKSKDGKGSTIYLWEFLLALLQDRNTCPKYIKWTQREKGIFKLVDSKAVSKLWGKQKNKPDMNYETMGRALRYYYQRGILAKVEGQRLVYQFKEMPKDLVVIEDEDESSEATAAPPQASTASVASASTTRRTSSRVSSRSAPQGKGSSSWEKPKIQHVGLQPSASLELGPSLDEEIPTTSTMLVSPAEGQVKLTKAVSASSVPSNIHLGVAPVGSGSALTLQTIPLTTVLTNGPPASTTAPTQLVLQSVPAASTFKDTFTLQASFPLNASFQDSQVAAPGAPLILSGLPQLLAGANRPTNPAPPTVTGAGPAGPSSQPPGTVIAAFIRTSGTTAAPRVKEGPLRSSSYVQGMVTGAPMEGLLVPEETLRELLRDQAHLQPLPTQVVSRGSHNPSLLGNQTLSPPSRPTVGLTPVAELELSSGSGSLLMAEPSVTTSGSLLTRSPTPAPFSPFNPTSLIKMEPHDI

## GTCCTG
FLI1
  binding signal: 1.09 fold enrichment (6-mer frequency, TF over GST control)
GABPA
  binding signal: 1.05 fold enrichment (6-mer frequency, TF over GST control)
ERG
  binding signal: 1.17 fold enrichment (6-mer frequency, TF over GST control)
ELF1
  binding signal: 1.15 fold enrichment (6-mer frequency, TF over GST control)
EHF
  binding signal: 1.09 fold enrichment (6-mer frequency, TF over GST control)
SPI1
  binding signal: 1.16 fold enrichment (6-mer frequency, TF over GST control)
SPIB
  binding signal: 1.15 fold enrichment (6-mer frequency, TF over GST control)
ELK3
  binding signal: 1.05 fold enrichment (6-mer frequency, TF over GST control)
FEV
  binding signal: 1.1 fold enrichment (6-mer frequency, TF over GST control)
ETV5
  binding signal: 1.08 fold enrichment (6-mer frequency, TF over GST control)
SPIC
  binding signal: 1.3 fold enrichment (6-mer frequency, TF over GST control)
ELF4
  binding signal: 1.09 fold enrichment (6-mer frequency, TF over GST control)
ETV1
  binding signal: 1.17 fold enrichment (6-mer frequency, TF over GST control)
ERF
  binding signal: 1.08 fold enrichment (6-mer frequency, TF over GST control)
ETV3L
  binding signal: 1.19 fold enrichment (6-mer frequency, TF over GST control)
ETS2
  binding signal: 1.02 fold enrichment (6-mer frequency, TF over GST control)
SPDEF
  binding signal: 1.34 fold enrichment (6-mer frequency, TF over GST control)
ETV3
  binding signal: 1.2 fold enrichment (6-mer frequency, TF over GST control)
ETV6
  binding signal: 1.16 fold enrichment (6-mer frequency, TF over GST control)
